# Experimental data reported in ChEMBL document CHEMBL2218924, “A broad activity screen in support of a chemogenomic map for kinase signalling research and drug discovery” (Biochem J, 2013).
# Molecular target: Death-associated protein kinase 1 (Homo sapiens) (UniProt P53355)
# Settings: at 1 µM
# Sequence of Death-associated protein kinase 1 (Homo sapiens) (P53355 whole entry, looked up): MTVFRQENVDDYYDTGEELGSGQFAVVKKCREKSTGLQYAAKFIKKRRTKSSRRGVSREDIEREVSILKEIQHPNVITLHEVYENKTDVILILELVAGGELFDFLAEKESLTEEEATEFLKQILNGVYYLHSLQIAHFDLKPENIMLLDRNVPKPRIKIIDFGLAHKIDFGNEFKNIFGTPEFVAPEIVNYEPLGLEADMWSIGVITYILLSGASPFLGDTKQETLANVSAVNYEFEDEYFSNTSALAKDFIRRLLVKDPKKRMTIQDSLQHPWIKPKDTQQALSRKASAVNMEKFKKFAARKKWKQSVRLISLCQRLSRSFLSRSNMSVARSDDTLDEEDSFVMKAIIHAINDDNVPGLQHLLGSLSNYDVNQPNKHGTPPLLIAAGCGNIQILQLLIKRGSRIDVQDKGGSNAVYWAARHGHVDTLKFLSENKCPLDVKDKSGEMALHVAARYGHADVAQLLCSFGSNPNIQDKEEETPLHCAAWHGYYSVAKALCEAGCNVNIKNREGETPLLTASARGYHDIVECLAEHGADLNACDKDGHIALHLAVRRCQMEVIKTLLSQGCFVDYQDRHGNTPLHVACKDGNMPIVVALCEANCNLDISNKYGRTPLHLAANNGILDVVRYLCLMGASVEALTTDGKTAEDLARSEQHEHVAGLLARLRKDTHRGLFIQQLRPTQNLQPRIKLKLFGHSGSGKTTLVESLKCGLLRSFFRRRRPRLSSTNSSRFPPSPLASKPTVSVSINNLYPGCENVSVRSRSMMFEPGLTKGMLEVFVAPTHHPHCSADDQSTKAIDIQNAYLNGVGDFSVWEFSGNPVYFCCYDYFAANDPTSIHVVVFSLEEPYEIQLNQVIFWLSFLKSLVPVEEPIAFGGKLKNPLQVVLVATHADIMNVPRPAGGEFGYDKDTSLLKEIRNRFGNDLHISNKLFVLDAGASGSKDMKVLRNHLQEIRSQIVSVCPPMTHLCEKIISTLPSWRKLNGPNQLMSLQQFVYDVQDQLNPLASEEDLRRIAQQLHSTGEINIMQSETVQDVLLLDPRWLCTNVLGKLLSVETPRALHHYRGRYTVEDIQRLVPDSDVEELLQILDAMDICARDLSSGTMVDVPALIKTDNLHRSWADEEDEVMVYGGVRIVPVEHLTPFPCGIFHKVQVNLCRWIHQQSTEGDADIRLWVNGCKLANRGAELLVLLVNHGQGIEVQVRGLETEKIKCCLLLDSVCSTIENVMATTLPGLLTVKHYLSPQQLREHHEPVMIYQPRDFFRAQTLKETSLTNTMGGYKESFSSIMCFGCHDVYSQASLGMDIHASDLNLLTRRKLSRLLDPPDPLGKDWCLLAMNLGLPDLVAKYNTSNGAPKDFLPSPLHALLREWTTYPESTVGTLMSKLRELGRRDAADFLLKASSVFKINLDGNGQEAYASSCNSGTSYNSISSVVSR
row,SMILES,residual activity [%]
1,CO[C@H]1C[C@@H]2CC[C@@H](C)[C@@](O)(O2)C(=O)C(=O)N2CCCC[C@H]2C(=O)O[C@H]([C@H](C)C[C@@H]2CC[C@@H](O)[C@H](OC)C2)CC(=O)[C@H](C)/C=C(\C)[C@@H](O)[C@@H](OC)C(=O)[C@H](C)C[C@H](C)/C=C/C=C/C=C/1C,95
2,O=C1NC(=O)c2cc(Nc3ccc(F)cc3)c(Nc3ccc(F)cc3)cc21,87
3,Oc1ccc(-c2nc(-c3ccc(F)cc3)c(-c3ccncc3)[nH]2)cc1,92
4,CC(C)n1cnc2/c(=N/c3cccc(Cl)c3)nc(NCCO)[nH]c21,89
5,COc1ccc(CNc2nc(N(CCO)CCO)nc3c2ncn3C(C)C)cc1,93
6,N#CC(C#N)=C(N)/C(C#N)=C/c1ccc(O)cc1,85
7,N#Cc1c(NC(=O)c2cccc3ccccc23)sc2c1CCCC2,93
8,O=C1Nc2ccc(Cl)cc2/C1=C/c1cc(Cl)c(O)c(Cl)c1,79
9,Cc1nc2cc3nc(-c4cccs4)cnc3cc2n1C,94
10,COc1cc2nccc(Oc3ccc(NC(=S)NC(=O)c4ccccc4C)cc3)c2cc1OC,81
11,CCCC(=O)Oc1ccc2[nH]c(C(=O)c3cc4ccccc4[nH]3)cc2c1,83
12,O=C(NC(NC(=S)Nc1ccc(F)c([N+](=O)[O-])c1)C(Cl)(Cl)Cl)C(c1ccccc1)c1ccccc1 (stereo not given),90
13,COc1cc2ncnc(Nc3ccc(Oc4ccccc4)cc3)c2cc1OC,100
14,Oc1n[nH]c2nnc(-c3c(-c4ccccc4)nn4ccccc34)cc12,52
15,CN(C)S(=O)(=O)c1ccc2c(c1)/C(=C/c1cc3c([nH]1)CCCC3)C(=O)N2,90
16,COc1cc2nccc(Oc3ccc(NC(=O)Nc4cc(C)on4)c(Cl)c3)c2cc1OC,105
17,COc1ccc(-c2cnc3c(-c4ccsc4)cnn3c2)cc1,97
18,CCN1/C(=C/C(C)=O)Sc2ccc(OC)cc21,81
19,CC(C)c1nn(-c2c(Cl)cccc2Cl)c2nc(Cc3ccc(OCCO)cc3)[nH]c(=O)c12,94
20,Nc1n[nH]c2nc3ccccc3nc12,94
21,Cn1c2ccccc2c2c3c(c4c5ccccc5n(CCC#N)c4c21)CNC3=O,101
22,Oc1cccc(-c2nc(N3CCOCC3)c3oc4ncccc4c3n2)c1,99
23,Cc1nc(-c2ccccc2)c(-c2ccncc2)o1,81
24,Ic1cccc(CSc2nnc(-c3ccncc3)o2)c1,90
25,CCC(=O)Nc1ccc2ncnc(Nc3cccc(Br)c3)c2c1,80
26,COc1cc2ncnc(Nc3ccc(O)c(Br)c3)c2cc1OC,88
27,COc1ccc(C(=O)Nc2sc3c(c2C(N)=O)CCCC3)cc1OC,93
28,COc1ccc(OC)c2c(=S)c3ccccc3[nH]c12,95
29,COc1cc2ncnc(Nc3ccc(NC(=O)c4ccccc4)cc3)c2cc1OC,95
30,O=C1NC(=O)C(c2cn(CCCO)c3ncccc23)=C1c1cnccn1,94
